Hit rate of the full screen: of about 98,000 compounds, about 4,900 (5%) were called active. Rule as the data show it: active = inhibition above about 30%; inactive = the rest. Many of the other results were omitted from the sample, so actives are more common in it than they were.
Experiment: yeast control strain growth suppression – counter-screen for post-Golgi transport modulator project, primary screen (AID 738)
Conditions: efflux-deficient yeast background strain, growth absorbance A615, 16 h; at 10 µM; hits give high values

Row | Structure (SMILES) | inhibition
1 | O=C(NCCc1ccccn1)c1ccc(COc2ccccc2)o1 | -1.77% (inactive)
2 | O=C(c1cccc2ccccc12)N1CCN(c2ccccc2F)CC1 | 13.7% (inactive)
3 | O=C(Cc1ccc(-n2c(=O)[nH]c3ccccc3c2=O)cc1)N1CCN(c2cccc(Cl)c2)CC1 | 37.3% (active)
4 | Cc1noc(C)c1S(=O)(=O)N(CC(=O)NCc1ccc(Cl)cc1)c1ccc2c(c1)OCO2 | 4.52% (inactive)
5 | COCCNC(=O)Cn1cc2c(n1)CCCCC2 | 2.72% (inactive)
6 | COC(=O)c1ccc(C(=O)OC)c(NC(=S)N2CCCCC2)c1 | 5.49% (inactive)
7 | Cc1ccc(S(=O)(=O)N(CC(=O)N2CCc3ccccc3C2)c2cccc(Cl)c2)cc1 | 53.7% (active)
8 | O=C(NC1CC1)c1ccc2c(c1)NC(=O)c1ccccc1S2 | -5.47% (inactive)
9 | COc1ccc2c(c1)CCc1c(C(=O)N3CCCC3)noc1-2 | -1.03% (inactive)
10 | O=C(CNCCO)NC12CC3CC(CC(C3)C1)C2 | 33.3% (active)
11 | CCC(=O)c1ccc(OCC(O)CN2CC(C)OC(C)C2)cc1 (stereo not drawn) | 30.9% (active)
12 | CCC(C)n1c(-c2cc(OC)c(OC)c(OC)c2)nc2nc3ccccc3nc21 (stereo not drawn) | 38.7% (active)
13 | CC1(C)Cc2ccccc2-c2nc(CN3CCOCC3)[nH]c(=O)c21 | 15.4% (inactive)
14 | Cc1cccc(N2C(=O)C3C(c4ccccc4)OC4(C(=O)c5ccccc5C4=O)C3C2=O)c1 (stereo not drawn) | -14.2% (inactive)
15 | CCOc1cccc(C(=O)Nc2cnn(Cc3ccccc3)c2)c1 | -4.4% (inactive)
16 | CSc1nc2ccccc2cc1/C=C(\C#N)c1ccc(Cl)cc1Cl | 24.2% (inactive)
17 | O=C(Cn1cnc2ccccc2c1=O)NCC1COc2ccccc2O1 (stereo not drawn) | -2.34% (inactive)
18 | O=C(Nc1ncccn1)c1cccs1 | 5.69% (inactive)
19 | N#CC1=C(N)N(c2ccc(F)cc2)C(=O)C1 | 1.63% (inactive)
20 | Cc1[nH]c2ccccc2c1C(=O)COC(=O)C(C)C | 2.83% (inactive)
21 | CCC(=O)NC(NCC1CCCO1)C(Cl)(Cl)Cl (stereo not drawn) | -2.21% (inactive)
22 | COc1ccc(C(=O)NC(=S)NNC(=O)CCc2ccccc2)cc1 | 31.5% (active)
23 | CC(C)(C)c1cc2cccnc2n1Cc1cccc(F)c1 | -2.87% (inactive)
24 | CN(C)c1ccc(/C=C2\NC(=S)N(Cc3ccccc3)C2=O)cc1 | 21% (inactive)
25 | CCCn1nc2cc(C(=O)NCc3ccccc3)ccc2c1OCC | -6.87% (inactive)

Row | Structure (SMILES) | inhibition
26 | Cc1ccc(N2C(=O)C(Cc3ccccc3)NC2=S)cc1 (stereo not drawn) | 5.73% (inactive)
27 | O=C(NC1CCN(C(=S)NCc2ccco2)CC1)c1ccc(F)cc1 | 7.63% (inactive)
28 | COc1ccc2[nH]c(=O)c(CN(Cc3nnnn3CCc3ccccc3)CC3CCCO3)cc2c1 (stereo not drawn) | 5.93% (inactive)
29 | COc1ccc2c(c1)CCc1c(C(=O)N3CCc4ccccc4C3)noc1-2 | 44.9% (active)
30 | O=C(Nc1ccc(-n2ccnc2P(=O)(O)c2ccccc2)cc1)c1ccccc1Br | 13.2% (inactive)
31 | COCc1cc(C)nc2sc3c(=O)n(-c4cccc5ccccc45)nnc3c12 | 21.1% (inactive)
32 | Nc1c(-c2ccc(F)cc2)cnc2ncnn12 | 1.38% (inactive)
33 | COc1ccc(C(=S)Nc2ccccc2)cc1 | -2.5% (inactive)
34 | N#Cc1nc(-c2ccc(OCc3ccccc3)cc2)oc1NCCCN1CCOCC1 | 14.1% (inactive)
35 | COCc1cc(C)nc2sc(C(=O)NC3CCCCC3)c(N)c12 | 8.15% (inactive)
36 | Cc1nn(C)c(Oc2ccccc2)c1CCNS(=O)(=O)c1ccc(F)cc1 | -2.45% (inactive)
37 | NC(=O)COc1ccc(/C=N/NC(=O)C2CCCN2S(=O)(=O)c2ccc(Cl)cc2)cc1 (stereo not drawn) | 18.9% (inactive)
38 | CCOc1ccc(OCC)c(-c2c(=O)n(OCc3ccc(Cl)cc3)c3ccccc3[n+]2[O-])c1 | 11.6% (inactive)
39 | Clc1ccc(Nc2nc(-c3cccs3)cs2)nc1 | 45.4% (active)
40 | Cc1nn(C)c(Oc2ccccc2)c1[N+](=O)[O-] | 5.76% (inactive)
41 | CCOc1ccccc1NC(=O)Nc1cc(OC)ccc1OC | 14.3% (inactive)
42 | CN(C)/C(CN1CCCCC1)=C1\N=C(c2ccccc2)OC1=O | 11.8% (inactive)
43 | COC(=O)/C=C/C(=O)NCc1ccco1 | 4.81% (inactive)
44 | Cc1nc(Nc2ccc3c(c2)OCCO3)c2nnn(Cc3ccccc3Cl)c2n1 | 57.3% (active)
45 | Cc1cc2c(cc1C)N(C(=O)CN1C(=O)c3ccccc3C1=O)C(C)(C)c1ssc(=S)c1-2 | 32.6% (active)
46 | CCOC(=O)N1CCN(C(=O)CN(c2ccc(C)c(C)c2)S(=O)(=O)c2ccccc2)CC1 | -2.62% (inactive)
47 | O=C(Nc1ccccc1N1CCN(c2ccccc2)CC1)c1cccc(F)c1 | 15.4% (inactive)
48 | Cc1ccc(Cl)cc1NC(=O)COC(=O)C1CCCCC1 | -5.31% (inactive)
49 | Cc1ccc(CNC(=O)C2CC(=O)N(C3CCCCCCC3)C2)cc1 (stereo not drawn) | 11.5% (inactive)
50 | O=C(Nc1cccc2ncccc12)C(Cl)(Cl)Cl | 8.77% (inactive)

Row | Structure (SMILES) | inhibition
51 | CCOc1cc(CNCCN(C)C)c(Cl)cc1OCC(=O)NCCc1ccccc1 | 7.63% (inactive)
52 | O=S(=O)(c1ccc(F)cc1)n1ccc(-c2cnc(-c3ccccc3)s2)n1 | 6.8% (inactive)
53 | COc1ccc(/C(O)=C2\C(=O)C(=O)N(Cc3ccco3)C2c2ccc(OC)cc2OC)cc1 (stereo not drawn) | -3.5% (inactive)
54 | CN1CCN(S(=O)(=O)c2ccc(N3CCN(S(=O)(=O)c4cccs4)CC3)nc2)CC1 | 4.14% (inactive)
55 | Cc1nc2ccccc2c2oc(C(=O)NCCCN3CCC(C)CC3)cc12 | 38.5% (active)
56 | CC1=NN(C(=O)c2ccccc2Br)C(O)(c2cccnc2)C1 (stereo not drawn) | 9.36% (inactive)
57 | c1ccc2c(CSCc3nc4ccccc4[nH]3)cccc2c1 | 14.3% (inactive)
58 | Cc1c(Br)cc(C(=O)N2CCCCCC2)c(C)c1C | 38.8% (active)
59 | O=C(Nc1ccn(Cc2ccccc2F)n1)c1ccc(COc2ccc(Cl)cc2Cl)o1 | 27.6% (inactive)
60 | Cn1c(CO)cnc1SCc1ccccc1 | 9.24% (inactive)
61 | CC(=O)c1nn(-c2cccc(Br)c2)cc1C(=O)c1cccc2ccccc12 | 8.1% (inactive)
62 | CCOC(=O)c1cc2cc(C)ccc2[nH]1 | 10.2% (inactive)
63 | CCOC(=O)N1CCC(NC(=O)Cn2cc3c(n2)CCCCC3)CC1 | 31.9% (active)
64 | CCC(=O)c1ccc(OCC(O)CN2C(=O)NC(C)(C)C2=O)cc1 (stereo not drawn) | 7.58% (inactive)
65 | Cc1c(NC(=O)CCCOc2ccccc2)cccc1[N+](=O)[O-] | 2.57% (inactive)
66 | O=C(N/N=C/c1ccsc1)c1cc(O)cc(O)c1 | 1.53% (inactive)
67 | O=C(Nc1nccs1)C1CCN(S(=O)(=O)c2ccc(Cl)c(C(F)(F)F)c2)CC1 | 17.7% (inactive)
68 | Cc1nc(Cl)c2oc3ccccc3c2n1 | -0.78% (inactive)
69 | COc1ccc(C(C(=O)NCc2ccccc2)N(Cc2cccs2)C(=O)c2cnccn2)cc1 (stereo not drawn) | 7.02% (inactive)
70 | COc1ccc(C(=O)NNC(=O)c2cnccn2)cc1[N+](=O)[O-] | 7.69% (inactive)
71 | Cn1cccc1C(=O)NC(=O)COC(=O)Cc1coc2ccc3ccccc3c12 | 33% (active)
72 | N#C/C(=C(/O)Cc1cccc2ccccc12)c1nc2ccccc2s1 | 0.29% (inactive)
73 | Cc1ccccc1OCC(=O)Nc1ccc(N2CCN(C(=O)C(C)C)CC2)c(Cl)c1 | 6.6% (inactive)
74 | CC(Oc1ccc2ccccc2c1)C(=O)NNC(=S)NC(=O)c1ccco1 (stereo not drawn) | 96.2% (active)
75 | O=C(CNC(=O)Cc1ccccc1)NCC(=O)OCC(=O)c1ccccc1Cl | 13.6% (inactive)

Row | Structure (SMILES) | inhibition
76 | CCOC1CS(=O)(=O)CC1OCC (stereo not drawn) | 8.62% (inactive)
77 | O=C(CCC(=O)OCc1cccc(C(=O)Oc2ccccc2)c1)Nc1cccc2ccccc12 | 0.79% (inactive)
78 | O=C(/C=C/c1cc2c(cc1Br)OCO2)NCc1ccc(Cl)cc1 | 9.36% (inactive)
79 | Cn1sc(NC(=O)c2ccccc2)nc1=O | 4.34% (inactive)
80 | CCn1c(SCC(=O)c2ccc3ccccc3c2)nnc1-c1cccs1 | 5.6% (inactive)
81 | CCOc1ccc(C(O)Cn2c(=N)n(CCN3CCCCC3)c3ccccc32)cc1 (stereo not drawn) | 7.31% (inactive)
82 | O=Cc1c(N2CCN(c3cccc(Cl)c3)CC2)nc2ccccn2c1=O | 20% (inactive)
83 | CCOc1ccccc1Oc1cn[nH]c1-c1ccc(OC)cc1O | 52.3% (active)
84 | COc1ccc(C(F)(F)F)cc1N/C=C\c1nnnn1-c1ccc(C)cc1 | 0.15% (inactive)
85 | COc1ccccc1-c1cc(C(=O)N2CCCCC2)no1 | 13.9% (inactive)
86 | Cc1nn(CC(=O)Nc2nc3ccccc3s2)c(C)c1[N+](=O)[O-] | -2.54% (inactive)
87 | CC1Cc2ccccc2N1C(=O)c1cc2sccc2n1Cc1ccccc1 (stereo not drawn) | 15.2% (inactive)
88 | Cc1ccccc1OCC(=O)NCC(=O)OCC(=O)c1ccc2ccccc2c1 | 6.76% (inactive)
89 | CNC(=O)c1csc(-c2ccccc2)n1 | -5.25% (inactive)
90 | CON(C)S(=O)(=O)c1ccc2c(c1)NC(=O)C1CCCN21 (stereo not drawn) | -2.22% (inactive)
91 | CCCCN=C1N/C(=C\c2ccco2)C(=O)N1c1ccccc1 | 13.4% (inactive)
92 | O=C(Nc1ccc2c(c1)OCCO2)c1ccc(Cl)c(S(=O)(=O)N2CCCCC2)c1 | 7.53% (inactive)
93 | CC1(C)CCCC2=C1CC1C(=O)N(c3ccccc3)C(=O)C1C2 (stereo not drawn) | 18.5% (inactive)
94 | Cn1c(NN)nc2sc3c(c2c1=O)CCC3 | 7.4% (inactive)
95 | Cc1cc(C=O)c(C)n1-c1ccc(NC2CCCCC2)c([N+](=O)[O-])c1 | 39% (active)
96 | COc1ccc(OC)c(Nc2nc(-c3ccc(O)c(O)c3)cs2)c1 | 34.6% (active)
97 | CC(=O)N1Cc2ccccc2CC1C(=O)O (stereo not drawn) | -1.83% (inactive)
98 | O=C(ON=C1CCN(S(=O)(=O)c2ccccc2)CC1)c1ccc(Cl)cc1 | 13.6% (inactive)
